D3 ag: agonists of human D3 dopamine receptor; P35462; D3R DiscoveRx beta-arrestin cells, luminescence, 90 min; max activation, %; 410,000 compounds, 0.58% hits; AID 652048; in the data active = max activation above about 30%
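Cells at 1500/well, incubated overnight, then treated with pinned compounds (dopamine as control) for 90 min at 37 degrees C. DiscoveRx reagent added for 30 - 60 minutes at room temperature; luminescence read.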
PI4K2A block: blocks human PI4K2A kinase activity; purified PI4K2A, ADP-Glo luminescence, 1 h; hits give low values; 420,000 compounds, 0.13% hits; activity change, negative = inhibition, % at 76.9 µM; AID 1346378; Q9BTU6; in the data active = activity change below about -50%; inconclusive = mostly about -30% to -49%
Target sequence (Q9BTU6 whole entry, looked up): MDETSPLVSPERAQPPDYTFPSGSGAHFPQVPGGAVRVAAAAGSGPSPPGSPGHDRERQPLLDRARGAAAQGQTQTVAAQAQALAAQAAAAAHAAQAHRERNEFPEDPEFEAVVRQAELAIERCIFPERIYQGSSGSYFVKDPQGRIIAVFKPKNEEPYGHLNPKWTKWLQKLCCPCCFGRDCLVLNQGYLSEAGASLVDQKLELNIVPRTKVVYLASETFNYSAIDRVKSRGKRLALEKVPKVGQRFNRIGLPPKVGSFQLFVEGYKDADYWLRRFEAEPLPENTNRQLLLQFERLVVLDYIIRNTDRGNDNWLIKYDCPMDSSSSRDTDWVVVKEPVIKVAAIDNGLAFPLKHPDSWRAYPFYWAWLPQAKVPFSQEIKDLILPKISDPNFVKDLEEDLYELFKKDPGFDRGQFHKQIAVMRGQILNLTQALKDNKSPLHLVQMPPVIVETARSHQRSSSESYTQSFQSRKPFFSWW
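ADP-Glo luminescence measured ADP generated by PI4K2A enzyme (4 ug/mL before mixing) with 1.2 mM PI substrate (pre-mix) and 300 microM ATP (pre-mix). Tris pH7.5 buffer with MgCl2, Triton X-100; 1 h reaction at ambient temperature.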
LDHA inh: inhibitors of human lactate dehydrogenase A; purified LDHA, NADH/diaphorase-resazurin fluorescence; hits give low values; activity change, % (values are at about 110 or 230 µM); 480,000 compounds, 0.15% hits; AID 1347041; in the data active = activity change below about -30%; inconclusive = mostly about -25% to -30%
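Human LDH5 (2 nM) was incubated with 0.06 mM NADH and 0.2 mM pyruvate for 5 min at room temperature in Tris pH 7.4. Remaining NADH was coupled through diaphorase/resazurin, and resorufin fluorescence was read at 0 and 20 min.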
PI5P4K alpha inh: blocks human PI5P4K alpha kinase activity; P48426; PI5P4Kalpha enzyme, ADP-Glo luminescence, 60 min; hits give low values; max response, %; 330,000 compounds, 1.2% hits; AID 652105; active = max response of -50% or lower; inconclusive = between -30% and -50%; inactive = -30% or higher; note: value at the top dose of about 77 µM
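ADP-Glo luminescence end-point read after a 60 min room-temperature kinase reaction of PI5P4Kalpha plus substrate, initiated with ATP at 5 microM final. Buffer: 0.038 M HEPES pH 7.4, EGTA, 0.1% CHAPS, 5% DMSO.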
DRD3 antagonist: blocks the human D3 dopamine receptor; 360,000 compounds, 2.5% hits; max response, negative = inhibition, %; D3R cells, DiscoveRx beta-arrestin luminescence, antagonist mode; hits give low values; AID 652054; in the data active = max response below about -50%; inconclusive = no clear call, values can overlap the other calls
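Cells expressing the human receptor were seeded at 1500 cells/well, incubated overnight at 37 degrees C in 5% CO2, then exposed to library compounds with dopamine controls for 90 minutes at 37 degrees C before luminescent detection.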
ADP-Glo counter: interferes with ADP-Glo detection without enzyme present | Potency, µM (top dose mostly 76.9 µM), most hits filed as inhibitors | shares compounds with PI5P4K alpha inh | ADP-Glo detection counter-screen, luciferase luminescence, no enzyme | 1,100 tested, under 10 active; active = well fitted curve in the direction sought with a large enough effect; inconclusive = small, poorly fitted or top-dose-only effect, or another doubt; inactive = no such curve, though single readings can be large or run the other way
Of the large screens only hits and unclear results are named; the others gave an inactive call (follow-up assays come after a bar, where shown). Sampled rows, rich in hits. Any-hit rate of the full collection: about 3.3%.

COc1ccc(N2C(=O)C(C)(C)CS2(=O)=O)cc1S(=O)(=O)NCc1ccccc1F	none (no result: D3 ag, PI4K2A block, PI5P4K alpha inh, DRD3 antagonist)
CSc1cccc(NC(=O)c2cnn3ccccc23)c1	PI5P4K alpha inh -63 | ADP-Glo counter inactive
COc1ccc(/C=N/NC(=O)c2nc(-c3ccccc3)cc(-c3ccccc3)n2)cc1OC	none
CCn1ncc(Br)c1C(=O)Nc1ccccc1OC	none
COc1ccc(C2=CC3=C(Br)C(=O)C(C)(OC(=O)c4cccs4)C(=O)C3=CO2)cc1 (stereo not given)	PI5P4K alpha inh -70, DRD3 antagonist -55 | ADP-Glo counter inactive
COC(=O)C1CCCN(C(=O)C2CCN(S(=O)(=O)c3cccs3)CC2)C1 (stereo not given)	none (no result: D3 ag, LDHA inh, PI5P4K alpha inh, DRD3 antagonist)
Cn1c(SCC(=O)Nc2ccc3nc(SCC(=O)N4CCCC4)sc3c2)nnc1-c1ccccc1	PI5P4K alpha inh -64 | ADP-Glo counter inactive
CC(C)=CC1C(C(=O)N(C)CC(N)=O)C1(C)C (stereo not given)	none (no result: D3 ag, PI4K2A block, PI5P4K alpha inh, DRD3 antagonist)
COCCNC(=O)C1Cc2c(-c3ccc(NC(C)=O)cc3)ccnc2O1 (stereo not given)	PI5P4K alpha inh -66 | ADP-Glo counter inactive
O=C(O)c1ccccc1-c1noc(-c2ccccc2F)n1	none (no result: D3 ag, LDHA inh, PI5P4K alpha inh, DRD3 antagonist)
COc1ccccc1N1CCN(CC(=O)c2c(C)[nH]c3ccccc23)CC1	DRD3 antagonist inconclusive (no result: PI5P4K alpha inh)
O=C(Nc1cc(S(=O)(=O)N2CCOCC2)ccc1N1CCCC1)c1ccc(Cl)cc1	PI5P4K alpha inh -51 | ADP-Glo counter inactive
COc1ccc(NC(=O)CSc2nc(-c3ccco3)nc3cc(=O)[nH]n23)cc1Cl	PI5P4K alpha inh -56 | ADP-Glo counter inactive
O=C(Nc1cc(S(=O)(=O)N2CCOCC2)ccc1N1CCCC1)c1ccc2c(c1)S(=O)(=O)c1ccccc1C2=O	PI5P4K alpha inh -77 | ADP-Glo counter inactive
N=c1oc2ccc3ccccc3c2cc1C(N)=S	PI5P4K alpha inh -60 | ADP-Glo counter inactive
C=CCNC(=O)C1CCN(Cc2cccc(Cl)c2)CC1	none (no result: D3 ag, PI4K2A block, PI5P4K alpha inh, DRD3 antagonist)
COc1ccc(S(=O)(=O)N2CCOCC2)cc1NC(=O)c1cccc(-n2cccc2)c1	PI4K2A block inconclusive, PI5P4K alpha inh -74 | ADP-Glo counter inactive
COc1cccc(CNC(=O)Cc2ccc(NC(=O)C3=C(C)OCCS3)cc2)c1	PI5P4K alpha inh -53 | ADP-Glo counter inactive
CCn1c(CC(=O)Nc2ccccc2F)nnc1SCC(=O)NC1CCCCC1	none | ADP-Glo counter inactive
CCc1ccc(CNC(=O)Cc2ccc(NC(=O)C3=C(C)OCCS3)cc2)cc1	PI5P4K alpha inh -63 | ADP-Glo counter inactive
O=C(c1ccc2nc(-c3ccco3)c(-c3ccco3)nc2c1)N1CCN(c2ncccn2)CC1	PI5P4K alpha inh -53 | ADP-Glo counter inactive
COc1ccc(C#Cc2ccc3c(c2)c(=O)c2ccccc2n3C)cc1	none
O=C1NC(c2cc(Cl)cc([N+](=O)[O-])c2O)Nc2ccccc21 (stereo not given)	PI5P4K alpha inh -79, DRD3 antagonist inconclusive | ADP-Glo counter inactive
CCN(CC)C(=O)c1[nH]cnc1C(=O)Nc1ccc(OC)cc1	none | ADP-Glo counter inactive
COc1cc(OC)cc(-c2nnc(NC(=O)CCS(=O)(=O)c3ccc(C)cc3)o2)c1	PI5P4K alpha inh -50 | ADP-Glo counter inactive
COc1ccc2c3c([nH]c2c1)[C@H]1C[C@H]2[C@H](C[C@@H](O)[C@H](OC)[C@H]2C(=O)O)CN1CC3	none
COc1ccc2c(c1)c(=O)oc1c(C)c(OCc3cc(C(=O)O)oc3C)ccc12	PI5P4K alpha inh -68 | ADP-Glo counter inactive
O=C(Nc1ccc2nc(-c3ccco3)c(-c3ccco3)nc2c1)N1CCN(c2ccccn2)CC1	PI4K2A block inconclusive, PI5P4K alpha inh -91 | ADP-Glo counter inactive
O=C(COC(=O)Cc1ccsc1)Nc1cccc(F)c1	PI5P4K alpha inh -56 | ADP-Glo counter inactive
CCOc1ccc(/C=N/OCc2ccc(F)cc2Cl)cc1OC	none (no result: D3 ag, PI4K2A block, PI5P4K alpha inh, DRD3 antagonist)
O=C(Nc1cc(S(=O)(=O)N2CCOCC2)ccc1O)c1ccc(NS(=O)(=O)c2ccc(Cl)s2)cc1	PI5P4K alpha inh -59 | ADP-Glo counter inactive
Cc1cc2oc(C(=O)Nc3ccc(S(=O)(=O)Nc4nccs4)cc3)cc(=O)c2cc1Cl	PI5P4K alpha inh -52 | ADP-Glo counter inactive
COCCn1c(SCC(=O)Nc2cccc(S(N)(=O)=O)c2)nc2cc(Cl)ccc2c1=O	PI5P4K alpha inh -63 | ADP-Glo counter inactive
CC(NC(=O)c1ccnn1C)C1CCCO1 (stereo not given)	PI5P4K alpha inh inconclusive | ADP-Glo counter inactive
CN(C(=O)c1ccc(Br)o1)C1CCS(=O)(=O)C1 (stereo not given)	PI5P4K alpha inh inconclusive | ADP-Glo counter inactive
CCc1c(C(=O)Nc2cccc(NC(=O)COC)c2)cnn1-c1ccc(OC)nn1	none (no result: D3 ag, PI4K2A block, PI5P4K alpha inh, DRD3 antagonist)
CC(=O)N1SC(N)=NC1c1ccccc1 (stereo not given)	none
COc1ccc(N2CC(C(=O)Nc3ccc([N+](=O)[O-])cc3Br)CC2=O)cc1 (stereo not given)	none
Cc1cccc(Nc2nc(NCc3ccco3)c3ccccc3n2)c1	none (no result: PI5P4K alpha inh) | ADP-Glo counter inactive
Cc1ccc(Nc2nc(C)c3c(n2)CC(C)CC3=O)c(C)c1 (stereo not given)	none | ADP-Glo counter inactive
COc1ccc(CNC(=O)c2ccccc2NC(=O)C2=C(C)OCCS2)cc1	none
O=C(O)c1ccc(NS(=O)(=O)c2ccc3c(c2)C2C=CCC2C(c2ccccc2F)N3)cc1 (stereo not given)	PI5P4K alpha inh -51 | ADP-Glo counter inactive
CCc1sc(C(=O)Nc2ccc3c(c2)OCO3)cc1C	PI5P4K alpha inh -72 | ADP-Glo counter inactive
COc1cc(C2CC(=O)N3CN(Cc4ccco4)CSC3=C2C#N)ccc1OCc1ccccc1 (stereo not given)	PI5P4K alpha inh -59 | ADP-Glo counter inactive
COc1ccc2c(COC(=O)c3ccccc3OC)cc(=O)oc2c1	none (no result: D3 ag, PI4K2A block, PI5P4K alpha inh, DRD3 antagonist)
COc1ccccc1NC(=O)Cc1nnc(SCC(=O)Nc2ccccc2F)n1C	PI5P4K alpha inh -67 | ADP-Glo counter inactive
Cc1ccc(NC(=S)NNC(=O)c2c(Cl)c(C)nn2C)cc1	none
Cc1[nH]n(-c2ccccc2)c(=O)c1C(c1ccccc1C(=O)O)c1c(C)[nH]n(-c2ccccc2)c1=O	none
Cc1ccc2c(c1)N(C(=O)NC1CCCCC1)C(C)(C)CC2C (stereo not given)	none (no result: PI5P4K alpha inh)
Cc1cc(C)n(-c2nc3ccccc3nc2Nc2cc(Cl)ccc2C)n1	none (no result: PI5P4K alpha inh, DRD3 antagonist)
COc1ccc(OC)c(NC(=O)COC(=O)c2cnc(C)cn2)c1	none (no result: D3 ag, PI4K2A block, PI5P4K alpha inh, DRD3 antagonist)
Clc1ccc2nc(-c3cccc(SC4CCCCC4)c3)c(NCc3ccccc3)n2c1	none
Cc1oc2ccc(OCc3c(F)cccc3Cl)cc2c1C(=O)O	PI5P4K alpha inh -55 | ADP-Glo counter inactive
Cc1ccc(CN(CC(=O)N(C)Cc2ccsc2)C2CC2)cc1	none (no result: D3 ag, PI4K2A block, PI5P4K alpha inh, DRD3 antagonist)

Screening data: PubChem BioAssay, National Center for Advancing Translational Sciences (NCATS)
